In the library only some 9.3% were active in any assay of this set; here they are far more common.
HCV inh: inhibitors of hepatitis C virus infection. 340,000 compounds, 3.4% hits. Potency, µM (highest dose often 41.8 µM), actives largely listed as inhibitors. Huh7.5.1 HCVcc-Cre infection, luciferase reporter, 44 h
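After 44 h co-culture of compound, cells and HCVcc-Cre (~0.5 moi), substrate is added for 15 min at room temperature and luciferase measured over 15 sec. Cells were seeded at 1,000/well and pre-cultured 4 h.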
Vaccinia mCherry: vaccinia inhibition (mCherry reporter) | Vaccinia virus mCherry reporter infection, fluorescence | Potency, µM (series often up to 36.5 µM), hits mostly inhibitors | 310,000 compounds, 0.63% hits; calls by dose curve; tested in A549 cells; further: nearly all actives have a fitted effect of over 35% in size
Sm TGR inh: inhibitors of Schistosoma mansoni thioredoxin glutathione reductase. Potency, µM (series often up to 114 µM), actives largely listed as inhibitors. Q962Y6. purified TGR, DTNB reduction, TNB absorbance 405 nm. 360,000 compounds, 3% hits. AID 485364; further: nearly all actives have a fitted effect of over 60% in size
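First, TGR (20 nM dispensed) and NADPH were mixed with compound. Second, a 15 min room-temperature incubation followed. Third, further NADPH and then DTNB were added to start the reaction. Finally, TNB absorbance was monitored kinetically.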
FMDV antiviral: blocks foot and mouth disease virus; FMDV antiviral cell-based qHTS; 410,000 compounds, 1.2% hits; Potency, µM (series often up to 57.9 µM), actives largely listed as inhibitors; calls by dose curve; tested in HEK293T cells; further: read-out not given here; nearly all actives have a fitted effect of over 45% in size
HCMV inh: blocks human cytomegalovirus replication | HFF cells, HCMV-luciferase reporter, 72 h; active compounds read low | activity change, negative = inhibition, % at 57.5 µM | 410,000 compounds, 4.5% hits; in the data active means activity change below about -60%; inconclusive means no clear call, values can overlap the other calls; inactive means above about -39%
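Compounds were evaluated in HFFs infected with an HCMV luciferase reporter virus (MOI 1 PFU/cell). Luciferase in lysates collected 72 h post infection served as the replication measure.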
Vaccinia Venus: vaccinia inhibition (Venus reporter) | Vaccinia virus Venus reporter expression, fluorescence | Potency, µM (titrated, usually from 36.5 µM), hits mostly inhibitors | 330,000 compounds, 0.46% hits; calls by dose curve; tested in A549 cells; further: nearly all actives have a fitted effect of over 30% in size
Numbers stand for hits; - = inactive; ? = inconclusive; . = no result shown; [ ] = another dose, or the depositor's remark. Unless noted, the call rests on the fitted dose curve; in most records, active means well fitted curve in the direction sought with a large enough effect; inconclusive means small, poorly fitted or top-dose-only effect, or another doubt; inactive means no such curve, though single readings can be large; an effect the other way counts as inactive or inconclusive.

SMILES	HCV inh	Vaccinia mCherry	Sm TGR inh	FMDV antiviral	HCMV inh	Vaccinia Venus
CC(=O)N1c2ccc(S(=O)(=O)N3CCC(C(=O)NCc4ccc(C)cc4)CC3)cc2CC1C (stereo unspecified)	?	-	-	-	?	-
COc1ccc(OCC(=O)Nc2cccc3ncccc23)cc1	-	.	-	?	-	-
Cc1ccc(SC2=C(Sc3ccc(C)cc3)C(=O)c3ccccc3C2=O)cc1	?	-	?	25µM	-	-
COc1cccc(CN2CCN(C3CCN(c4ccccc4C)CC3)CC2CCO)c1 (stereo unspecified)	-	.	?	-	-	.
COc1ccc(CCNC(=O)c2cc(C3CC3)nc3c2cnn3C(C)C)cc1OC	?	.	-	?	-	.
CCN(CC)CCNC(=S)NC(=O)c1cn(-c2ccccc2)nc1-c1ccc(OC)cc1	22.4µM	.	-	-	?	.
CCOC(=O)c1ccc(N2C(=O)c3n[nH]c(-c4ccco4)c3C2c2ccc(C(=O)OC)cc2)cc1 (stereo unspecified)	.	-	-	?	-80.1	-
Cc1ccc2cc(CN(C(=O)c3ccco3)c3cccc(C)c3C)c(=O)[nH]c2c1	-	-	12.6µM	-	?	-
O=C(Nc1ccc(NC(=O)c2sc3ccccc3c2Cl)cc1)c1ccco1	?	-	-	?	-75.8	-
Cc1cc(C)c(-n2c(SCc3nc4ccccc4s3)n[nH]c2=O)c(C)c1	-	-	-	35µM	-	-
COC(=O)c1ccc([C@H]2C=C(C(=O)O)O[C@@H](OCc3ccc(CO)cc3)C2)cc1	-[8.37 µM]	-	10µM	-	-	-
CCn1c2ccccc2c2cc(NC(=O)C3CCN(S(=O)(=O)c4cccs4)CC3)ccc21	4µM	-	-[11.4 µM]	.	-	-
CCOc1ccc(NC(=O)C2Cc3ccccc3N2C(=O)c2ccccc2)cc1 (stereo unspecified)	.	-	50.1µM	-	-	-
COCCn1c(C)cc(O)c(C(c2ccccc2)N2CCCCC2)c1=O (stereo unspecified)	.	-	-	-	?	-
CC1=Nc2ccccc2N=C(NC(=O)c2ccccc2)C1c1ccc(Cl)cc1 (stereo unspecified)	-	-	-	-	-63.0	-
Cc1c(C(=O)N(C)Cc2ccccc2)oc2c(Cl)cccc12	-	-	-	-	-	-
Cc1c(OC(=O)N(C)C)ccc2c1O/C(=C\c1ccco1)C2=O	-	-	11µM	-	-	-
COc1cc(OC)c(OC)cc1CN1CCc2nc(N3CCN(C)CC3)ncc2C1	.	-	40µM	-	-	-
c1ccc(-c2cc(-c3nnc4n3N=C(c3ccc5ccccc5c3)CS4)[nH]n2)cc1	-	?	-	?	-95.9	?
C=CCn1c(O)c(N=O)c2ccccc21	-	-	-	-	-	-
O=C(Nc1nc(-c2ccc(-c3ccccc3)cc2)cs1)C1=COCCO1	-	?	-	-	-64	?
CN(C)S(=O)(=O)c1cccc(-c2nnc(-c3ccccc3)o2)c1	-	.	-	-	-105	.
CCC(=O)Nc1cccc(-c2cc3ccccc3oc2=O)c1	-	-	.	-	-	-
Cc1n[nH]c2c([N+](=O)[O-])c(=O)[nH]c(=O)n12	-	-	.	-	-71	-
[O-][n+]1onc2c1CCc1c-2nn(-c2ccccc2Cl)[n+]1[O-]	-	1µM	-	.	-99.7	1.26µM
SMILES	HCV inh	Vaccinia mCherry	Sm TGR inh	FMDV antiviral	HCMV inh	Vaccinia Venus
COc1ccc(NC(=O)c2cc(S(=O)(=O)NCCC3=CCCCC3)ccc2F)cc1	.	?	-	-	-79.6	-
c1cncc(CNC2CCCCC2)c1	-	-	-	-	-	-
Cc1ccc(NS(=O)(=O)c2ccc(C(=O)N3CCC3)cc2)cc1	?	-	-	-	-	-
Nc1nc(Nc2ccccc2)nc(NCc2ccccc2)c1[N+](=O)[O-]	?	?	-	?	-75.2	?
Cc1ccccc1S(=O)Cc1ccc(C(=O)NCCCN2CCCCC2)o1 (stereo unspecified)	-	-[7.34 µM]	-	-	-	-[7.34 µM]
CCc1ccc(CCC(=O)Nc2nc(CC(C)=O)ns2)o1	?	.	39.8µM	-	-	.
Cn1c(=O)c2c(nc(NCC(O)CO)n2CCc2ccccc2)n(C)c1=O (stereo unspecified)	-	.	-	-	-	-
COc1ccccc1CNC(=O)c1cc(C2CC2)nc2c1cnn2C(C)C	1µM	-	-	-	-	-
COc1ccc(N=Nc2c(N)n[nH]c2N)cc1	-	?	-	-	-	?
CC1CCC(C(C)C)C(OC(=O)Cn2c(-c3ccc(F)cc3)[n+](C)c3ccccc32)C1 (stereo unspecified)	10µM	?	-	?	-102.4	?
O=C(Nc1ccc(F)cc1)c1cc2cc3ccc(Cl)cc3nc2o1	.	-	-	-	-	-
Cn1nnnc1SCC(=O)Nc1ccc2c(c1)OCO2	-	-	.	-	-	-
O=C(Nc1ccc(NC(=O)c2ccco2)cc1)c1ccco1	-	-	-	-	-	-
CN(Cc1cccc(-c2ccncc2)c1)C(=O)Oc1ccccc1Cc1ccccc1	.	-	.	22.4µM	.	-
CO/N=C/c1ccc(N2CCN(C(=O)c3ccc(F)cc3)CC2)c([N+](=O)[O-])c1	14.1µM	.	-	20µM	-	.
CC(=O)N/C(=C\c1ccccc1)C(=O)OCC(=O)N(C)C1CCCCC1	-	-	-	-	-	-
Cc1cccc(-n2ncc3c2CCCC3NC(=O)CCCN2CCCCC2=O)c1C (stereo unspecified)	?	-	-	?	.	-
Cc1cc(C)nc(NC(=O)c2c(F)c(F)c(F)c(C(=O)Nc3cc(C)cc(C)n3)c2F)c1	-	.	.	25µM	-	.
Cc1c(Nc2cc(N3CCOCC3)c3nonc3c2[N+](=O)[O-])c(=O)n(-c2ccccc2)n1C	.	.	17.8µM	.	.	.
O=C(C1CCC(C(=O)N2CCc3ccccc32)CC1)N1CCc2ccccc21 (stereo unspecified)	-	.	-	-	-	-
Fc1ccc(-c2ccc(/C=N/n3cnnc3)o2)cc1	-	.	-	-	-	.
COc1ccc(CC(N)c2csc(Nc3ncccn3)n2)cc1 (stereo unspecified)	.	13µM	.	-	?	?
COc1ccc(/C=N/NC(=O)c2cccnc2)cc1COc1ccc([N+](=O)[O-])cc1	-	-	-	28.2µM	?	-
O=C(C1=NN[C@@H]2C(=O)N(c3cccc(C(F)(F)F)c3)C(=O)[C@H]12)c1cnccn1	-	-	18µM	-	-	-
COc1ccc(/C=N/Nc2nncc3ccccc23)cc1	?	-	-	3.5µM	-	-
Cc1ccsc1/C=C/c1ccc2ccccc2n1	-	-	-	-	-	-
CCS(=O)(=O)c1ccc2oc(Nc3cc(Cl)ccc3OC)nc2c1	?	-	-	-	-	-
Cc1ccc(NC(=O)N(Cc2ccc3c(c2)OCO3)C2CCN(Cc3ccccc3)CC2)cc1C	.	-	-	-	-	-

High-throughput results from PubChem.
